Assay results as given in PubChem BioAssay (NCATS).
“And” between values parts separate entries of the source, which are not always exact repeats. Equal values may be shown once. Inconclusive results are not listed. The source made the active and inactive calls. Unless noted, calls come from the whole dose curve; as a rule, active = well fitted curve in either direction with a large enough effect (not every such curve was filed as active); inconclusive = small, poorly fitted or top-dose-only effect, or another doubt; inactive = flat fitted curve, though single readings scatter.

Assays:
[1] = AP1 Signaling Pathway (AID 357);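 note: ME-180 reporter cells stimulated with EGF at its EC50 level; % is set by controls: 0 for no effect and ±100 for the full control effect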
Outline: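 First, ME-180 AP-1-bla cells were cultured overnight at 37 °C in low-serum Opti-MEM. Next, titrated compounds with EC50 EGF were incubated 5 hours. Finally, CCF4 was added for 2.5 hours and the 460/530 nm ratio recorded.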

[2] = Cell Viability - BJ (AID 421; calls by dose curve;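 note: potency is the fitted concentration of half-maximal effect; cells exposed to compound for 40 hours at 37 °C before readout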); conditions: BJ fibroblast viability, qHTS
Outline: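 Cytotoxicity as drop in intracellular ATP (CellTiter-Glo, 20 min RT) after 40 hr compound exposure of BJ fibroblasts at 37 °C. Titrations scaled between DMSO and 100 uM tamoxifen, Hill-fitted for AC50.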

[3] = Cell Viability - MRC5 (AID 434; calls by dose curve;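 note: potency is the fitted concentration of half-maximal effect; potency reflects cytotoxicity seen as loss of intracellular ATP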); conditions: MRC5 lung fibroblast viability, qHTS
Outline: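 MRC5 normal human lung fibroblasts, 1500 cells/well, exposed to compound for 40 hr at 37 C. Cellular ATP was read by CellTiter-Glo luminescence; data normalized to DMSO and 100 uM tamoxifen, with AC50 from Hill fits.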

[4] = NFAT Signaling Pathway (AID 444);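 note: carbachol stimulus at about its EC50 of 1 µM final; % is set by controls: 0 for no effect and ±100 for the full control effect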
Outline: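 Jurkat cells with NFAT-driven β-lactamase reporter and co-expressed M1 receptor, stimulated with carbachol (final 1 uM, ~EC50), compound titration, 5 h at 37 °C. CCF4 loaded 1 h at RT; 460/530 nm ratio gave %activity and AC50.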

[5] = Stat Signaling Pathway (AID 446); conditions: ME-180 SIE beta-lactamase reporter, IL-6 stimulated, 5 h;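 note: ME-180 cervical cancer cells given 40 pM IL-6 alongside compound; SIE-controlled beta-lactamase reporter measured as 460/530 nm FRET emission ratio; % is set by controls: 0 for no effect and ±100 for the full control effect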
Outline: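 Reporter line: ME-180 cervical carcinoma, SIE-beta-lactamase. Treatment: compound with 40 pM IL-6, 5 hrs, 37 C, in low-serum OPTI-MEM with 10 mM HEPES pH 7.3. Detection: 460/530 nm fluorescence.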

[6] = target: Glucocorticoid receptor (Homo sapiens) (UniProt P04150); assay: GR-GFP Redistribution (AID 450;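 active = compounds whose dose series gives a full or clear partial fitted curve of increased nuclear translocation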; note: potency is the fitted concentration of half-maximal effect); conditions: U2OS GR-GFP nuclear translocation, laser cytometry, 2 h
Chain of Glucocorticoid receptor (Homo sapiens) (P04150 whole entry, looked up): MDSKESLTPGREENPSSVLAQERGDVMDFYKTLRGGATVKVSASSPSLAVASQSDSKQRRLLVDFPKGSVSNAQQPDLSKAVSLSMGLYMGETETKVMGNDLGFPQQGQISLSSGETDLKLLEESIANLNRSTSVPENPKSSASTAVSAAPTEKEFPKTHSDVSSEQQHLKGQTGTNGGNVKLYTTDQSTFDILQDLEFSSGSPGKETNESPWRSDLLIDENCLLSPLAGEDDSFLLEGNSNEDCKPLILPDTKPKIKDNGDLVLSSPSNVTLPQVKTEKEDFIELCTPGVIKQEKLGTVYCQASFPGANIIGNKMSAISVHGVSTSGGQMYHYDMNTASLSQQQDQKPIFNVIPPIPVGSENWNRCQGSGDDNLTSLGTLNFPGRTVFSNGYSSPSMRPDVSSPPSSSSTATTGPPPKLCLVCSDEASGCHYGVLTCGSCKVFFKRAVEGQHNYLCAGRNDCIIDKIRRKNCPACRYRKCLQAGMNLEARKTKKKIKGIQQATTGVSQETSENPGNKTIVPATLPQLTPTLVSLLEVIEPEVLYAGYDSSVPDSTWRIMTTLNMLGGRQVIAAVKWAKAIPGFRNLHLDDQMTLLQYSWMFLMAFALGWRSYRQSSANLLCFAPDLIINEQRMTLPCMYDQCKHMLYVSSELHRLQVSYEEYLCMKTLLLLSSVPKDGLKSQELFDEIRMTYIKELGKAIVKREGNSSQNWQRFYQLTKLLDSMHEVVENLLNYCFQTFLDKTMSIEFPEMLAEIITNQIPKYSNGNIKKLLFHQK

[7] = target: Mitogen-activated protein kinase 10 (Mus musculus) (UniProt Q61831); assay: JNK3 AlphaScreen Assay (AID 530);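 note: kinase came from lysate of stimulated human HepG2 cells; signal reports phosphorylation of biotinylated GST-cJun 1-79 at Ser73 with 10 µM ATP; % is set by controls: 0 for no effect and ±100 for the full control effect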
Outline: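 qHTS format: compounds tested as titrations against IL-1beta/TNF-alpha-activated HepG2 lysate JNK3 with biotin-GST-cJun substrate and 10 uM ATP at room temperature. Loss of anti-phospho-cJun AlphaScreen signal indicates inhibition.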

[8] = Cell Viability - HUV-EC-C (AID 542; active = well fitted curve in the direction sought with a large enough effect; an effect the other way counts as inactive or inconclusive; note: % is set by controls: 0 for no effect and ±100 for the full control effect; nearly all actives have a fitted effect of over 35% in size)
Outline: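 Decrease in cellular ATP, quantified by luciferase luminescence, reflects toxicity in normal human vascular endothelial HUV-EC-C cells given compound for 40 hr in complete culture medium. Values are AC50s from concentration-response curves.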

[9] = Cell Viability - H-4-II-E (AID 543; active = well fitted curve in the direction sought with a large enough effect; an effect the other way counts as inactive or inconclusive; note: % is set by controls: 0 for no effect and ±100 for the full control effect; nearly all actives have a fitted effect of over 35% in size)
Outline: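 Here, cytotoxicity is measured in the rat hepatoma line H-4-II-E as loss of intracellular ATP after 40 hr compound treatment, detected by luciferase luminescence.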

[10] = Cell Viability - SH-SY5Y (AID 544; active = well fitted curve in the direction sought with a large enough effect; an effect the other way counts as inactive or inconclusive;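 note: 0% = DMSO alone and -100% = 100 µM tamoxifen; nearly all actives have a fitted effect of over 55% in size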); conditions: SH-SY5Y neuroblastoma cell viability; viability change, negative = cytotoxic: at 92.2 µM (top of the series)
Outline: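 Cytotoxicity is scored as a concentration-dependent fall in intracellular ATP in human SH-SY5Y cells treated 40 hr in complete culture medium. Potency is expressed as AC50 from a Hill equation fit.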

[11] = target: Cytochrome P450 1A2 (Homo sapiens) (UniProt P05177); assay: p450-cyp1a2 (AID 410; calls by dose curve; note: potency is the fitted concentration of half-maximal effect)
Chain of Cytochrome P450 1A2 (Homo sapiens) (P05177 whole entry, looked up): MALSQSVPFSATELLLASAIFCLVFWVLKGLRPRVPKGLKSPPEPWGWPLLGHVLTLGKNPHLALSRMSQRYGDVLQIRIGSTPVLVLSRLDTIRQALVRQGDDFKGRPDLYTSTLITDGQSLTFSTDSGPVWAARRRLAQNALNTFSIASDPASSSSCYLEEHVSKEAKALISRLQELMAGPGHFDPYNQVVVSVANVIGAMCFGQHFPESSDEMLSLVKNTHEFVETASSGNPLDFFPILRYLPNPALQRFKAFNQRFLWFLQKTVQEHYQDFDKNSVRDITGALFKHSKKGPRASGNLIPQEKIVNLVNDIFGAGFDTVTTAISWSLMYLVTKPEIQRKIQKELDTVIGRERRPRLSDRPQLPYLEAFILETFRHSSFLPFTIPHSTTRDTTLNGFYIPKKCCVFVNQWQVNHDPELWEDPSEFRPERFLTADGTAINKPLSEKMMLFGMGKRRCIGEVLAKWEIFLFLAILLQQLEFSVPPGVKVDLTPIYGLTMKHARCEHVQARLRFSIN
Outline: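 Inhibition was calculated relative to 57 uM furafylline (full inhibition). The reaction used human CYP1A2 at 20nM with Luciferin-ME at its Km, 100uM, driven by an NADPH-regenerating system for 60 min at room temperature.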

[12] = target: 3',5'-cyclic-AMP phosphodiesterase 4B (Homo sapiens) (UniProt Q07343); assay: qHTS Assay for Inhibitors of PDE-IV (AID 607; active = well fitted activation curve with a large enough effect in the main read-out, with a control signal flat, not every such curve was filed as active; note: % of control where 0% means no effect)
Chain of 3',5'-cyclic-AMP phosphodiesterase 4B (Homo sapiens) (Q07343 whole entry, looked up): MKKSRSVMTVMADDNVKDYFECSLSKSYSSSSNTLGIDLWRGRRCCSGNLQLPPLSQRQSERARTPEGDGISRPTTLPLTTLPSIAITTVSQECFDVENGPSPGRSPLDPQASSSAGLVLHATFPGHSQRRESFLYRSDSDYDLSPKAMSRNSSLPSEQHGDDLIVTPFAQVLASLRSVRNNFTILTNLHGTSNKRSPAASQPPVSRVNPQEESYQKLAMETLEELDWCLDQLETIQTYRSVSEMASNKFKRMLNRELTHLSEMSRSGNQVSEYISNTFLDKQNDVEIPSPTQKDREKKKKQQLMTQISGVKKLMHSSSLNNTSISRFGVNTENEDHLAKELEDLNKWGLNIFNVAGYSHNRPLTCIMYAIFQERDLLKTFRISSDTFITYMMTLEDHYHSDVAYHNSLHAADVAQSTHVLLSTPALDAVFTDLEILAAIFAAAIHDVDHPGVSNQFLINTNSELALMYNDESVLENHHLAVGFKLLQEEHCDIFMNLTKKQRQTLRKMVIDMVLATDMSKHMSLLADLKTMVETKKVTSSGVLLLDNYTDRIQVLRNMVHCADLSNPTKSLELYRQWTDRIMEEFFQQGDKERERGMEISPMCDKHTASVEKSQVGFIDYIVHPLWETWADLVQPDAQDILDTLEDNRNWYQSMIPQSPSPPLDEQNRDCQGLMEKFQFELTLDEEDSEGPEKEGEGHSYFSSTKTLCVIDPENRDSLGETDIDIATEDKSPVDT
Outline: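 Cell-based read-out of cAMP via a modified cyclic nucleotide-gated channel and membrane potential dye (535/590 nm) in HEK293 cells expressing PDE4 endogenously. Compounds tested up to 22.9 uM final; 100 uM RO 20-1724 reference.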

[13] = Cell Viability - Hek293 (AID 427;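 active = compounds whose dose-response curve shows a full or clear partial loss of cell viability, called from curve shape rather than a numeric limit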;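 note: potency is the fitted concentration of half-maximal effect; cells exposed to compound for 40 hours at 37 °C before reading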); conditions: qHTS
Outline: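 Luminescent ATP content (CellTiter-Glo, 20 min at room temperature) was measured after a 40 hr, 37 °C compound exposure of HEK293 cells. AC50 values came from Hill-equation fits of qHTS concentration-response data normalized to DMSO and 100 uM tamoxifen.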

[14] = Cell Viability - HepG2 (AID 433; calls by dose curve;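 note: potency is the fitted concentration of half-maximal effect; potency for ATP loss meaning cytotoxicity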); conditions: qHTS
Outline: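 Cytotoxicity read as ATP loss (CellTiter-Glo luminescence) after 40 hr compound exposure of HepG2, 1500 cells/well, 37 °C. AC50 by Hill equation; 0% set by DMSO, 100% inhibition by 100 uM tamoxifen.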

[15] = Cell Viability - SK-N-SH (AID 435; calls by dose curve; note: potency is the fitted concentration of half-maximal effect); conditions: SK-N-SH neuroblastoma cell viability qHTS
Outline: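 qHTS cytotoxicity: CellTiter-Glo ATP luminescence after 40 h compound exposure of human neuroblastoma SK-N-SH cells at 37 °C. AC50 derived by Hill-equation fitting, with DMSO as basal and 100 uM tamoxifen as full inhibition.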

[16] = Cell Viability - N2a (AID 540; active = well fitted curve in the direction sought with a large enough effect; an effect the other way counts as inactive or inconclusive;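 note: plate controls were DMSO alone for no effect and tamoxifen control for full effect; nearly all actives have a fitted effect of over 45% in size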); conditions: N2a mouse neuroblastoma cell viability; activity change, negative = cytotoxicity: at 92.2 µM (top of the series)
Outline: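 First, 1500 N2a cells per well incubate 5 hr at 37 °C; next, compounds are added and incubated 40 hr at 37 °C; finally CellTiter-Glo is added and luminescence read after 20 min, with AC50 derived by Hill modeling.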

[17] = Cell Viability - NIH 3T3 (AID 541; active = well fitted curve in the direction sought with a large enough effect; an effect the other way counts as inactive or inconclusive;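 note: plate controls were DMSO alone for no effect and tamoxifen positive control for full effect; nearly all actives have a fitted effect of over 25% in size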); conditions: NIH 3T3 cell viability, qHTS; at 92.2 µM (top of the series)
Outline: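 AC50 values reflect concentration-dependent loss of intracellular ATP in NIH 3T3 cells after 40 hr treatment in complete culture medium, quantified by luciferase-based luminescence.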

[18] = Cell Viability - Mesenchymal (AID 546; active = well fitted curve in the direction sought with a large enough effect; an effect the other way counts as inactive or inconclusive;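 note: cells exposed to compound for 40 hours before reading; 0% = DMSO only and -100% = 100 µM tamoxifen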); conditions: mesenchymal cells viability, qHTS; activity change, negative = cytotoxicity: at 91.7 µM (top of the series)
Outline: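 Human kidney mesenchymal cells from normal renal glomeruli, 1000 cells/well, rested 5 hr at 37 °C, then treated 40 hr at 37 °C in complete medium. Cellular ATP read by CellTiter-Glo luminescence; AC50 from Hill-equation fits.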

[19] = Cell Viability - Jurkat (AID 426;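 active = dose-dependent loss of cell ATP signal giving a full or clear fitted curve, ranked by lower potency value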; note: potency is the fitted concentration of half-maximal effect); conditions: qHTS
Outline: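 Seed 5000 Jurkat E6-1 cells/well; add compound; incubate 40 hr at 37 °C; add CellTiter-Glo; wait 20 min at room temperature; read luminescence. Fit concentration-response with Hill equation for AC50.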

[20] = target: Lysosomal acid glucosylceramidase (Homo sapiens) (UniProt P04062); assay: Glucocerebrosidase-p2 (AID 348; in the data active = potency below about 10 µM; note: potency is the fitted concentration of half-maximal effect); conditions: purified GBA, blue fluorogenic substrate, 40 min
Chain of Lysosomal acid glucosylceramidase (Homo sapiens) (P04062 whole entry, looked up): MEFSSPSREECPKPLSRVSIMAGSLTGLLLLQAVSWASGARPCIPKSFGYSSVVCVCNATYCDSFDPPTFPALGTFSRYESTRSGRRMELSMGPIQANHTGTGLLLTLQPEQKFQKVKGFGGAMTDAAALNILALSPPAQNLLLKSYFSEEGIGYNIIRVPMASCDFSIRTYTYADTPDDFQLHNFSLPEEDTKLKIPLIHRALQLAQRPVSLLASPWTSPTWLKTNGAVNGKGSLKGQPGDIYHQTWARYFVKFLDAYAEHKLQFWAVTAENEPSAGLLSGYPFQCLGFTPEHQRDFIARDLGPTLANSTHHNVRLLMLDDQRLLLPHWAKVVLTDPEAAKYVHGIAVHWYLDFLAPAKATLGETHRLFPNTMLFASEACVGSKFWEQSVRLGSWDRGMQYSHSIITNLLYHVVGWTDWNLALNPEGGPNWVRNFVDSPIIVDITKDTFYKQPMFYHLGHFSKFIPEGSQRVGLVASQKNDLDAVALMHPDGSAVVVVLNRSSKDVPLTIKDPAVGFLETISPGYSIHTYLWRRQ
Outline: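 Compounds titrated from 0.6 nM upwards against 0.2 nM enzyme in pH 5.9 citric acid/KH2PO4, taurocholate, tween-20; blue fluorogenic substrate 80 uM, 40 min room temperature, stopped and read Ex 365/Em 440 for AC50.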

O=C(O)c1cc(O)c2c(c1)C(=O)c1cccc(O)c1C2=O
inactive: outcome [1] | Potency [2] > 92 µM | Potency [3] > 92 µM | outcome [4] | activity, negative = inhibition ([5]; at 17.2 µM (top of the series)) 11.9% | Potency [6] > 20.6 µM | outcome [7] | Potency [8] | Potency [9] | Potency [10]

NCCS
inactive: outcome [1] | Potency [11] | outcome [4] | activity, negative = inhibition ([5]; at 38 µM (top of the series)) -9.49% | outcome [7] | outcome [12]

COc1ccc(-c2coc3cc(O)cc(O)c3c2=O)cc1
active: Potency [11] 3.98 µM
inactive: outcome [1] | outcome [4] | activity, negative = inhibition ([5]; at 17.2 µM (top of the series)) 5.25% | Potency [6] > 46 µM and > 20.6 µM | outcome [7]

Clc1ccc(Cn2c(CN3CCCC3)nc3ccccc32)cc1
active: Potency [11] 10 µM and 3.98 µM
inactive: outcome [1] | outcome [4] | activity, negative = inhibition ([5]; at 17.2 µM (top of the series)) -8.1% and 3.26% | activity, negative = inhibition ([5]; at 38 µM (top of the series)) 0.465% | Potency [6] > 46 µM and > 20.6 µM | outcome [7] | outcome [12]

CCCCC1C(=O)N(c2ccccc2)N(c2ccccc2)C1=O
inactive: outcome [1] | Potency [11] | Potency [2] > 92 µM | Potency [13] > 92 µM | Potency [14] > 92 µM | Potency [3] > 92 µM | Potency [15] > 92 µM | outcome [4] | activity, negative = inhibition ([5]; at 17.2 µM (top of the series)) -15.3% | activity, negative = inhibition ([5]; at 38 µM (top of the series)) -22.4% | Potency [6] > 46 µM and > 20.6 µM | outcome [7] | Potency [16] | activity change, negative = cytotoxicity [17] -19.1% | Potency [8] | Potency [9] | Potency [10] | Potency [18] | outcome [12]

O=c1c(-c2ccc(O)cc2)coc2cc(O)ccc12
active: Potency [11] 15.8 µM
inactive: outcome [1] | Potency [2] > 92 µM | Potency [19] > 92 µM | Potency [13] > 92 µM | Potency [14] > 92 µM | Potency [3] > 92 µM | Potency [15] > 92 µM | outcome [4] | activity, negative = inhibition ([5]; at 38 µM (top of the series)) -22% | Potency [6] > 46 µM | outcome [7] | Potency [16] | Potency [8] | Potency [10] | Potency [18] | outcome [12]

CCN1CCC[C@H]1CNC(=O)c1cc(S(N)(=O)=O)ccc1OC
inactive: outcome [1] | Potency [11] | outcome [4] | activity, negative = inhibition ([5]; at 17.2 µM (top of the series)) 8.96% | Potency [6] > 20.6 µM and > 46 µM | outcome [7] | outcome [12]

CCN(CC)CCOC(=O)c1ccc(N)cc1
inactive: outcome [1] | Potency [11] | activity, negative = inhibition ([5]; at 17.2 µM (top of the series)) 13% | activity, negative = inhibition ([5]; at 38 µM (top of the series)) -13.6% | outcome [7] | outcome [12]

COCCCCC(=NOCCN)c1ccc(C(F)(F)F)cc1
active: Potency [11] 158 nM and 39.8 nM and 15.8 nM
inactive: outcome [1] | outcome [4] | activity, negative = inhibition ([5]; at 17.2 µM (top of the series)) -3.51% | activity, negative = inhibition ([5]; at 38 µM (top of the series)) -10.7% | Potency [6] > 46 µM and > 20.6 µM | outcome [12]

COc1ccccc1N1CCN(CCCNc2cc(=O)n(C)c(=O)n2C)CC1
inactive: outcome [1] | Potency [11] | outcome [4] | activity, negative = inhibition ([5]; at 17.2 µM (top of the series)) -0.455% | activity, negative = inhibition ([5]; at 38 µM (top of the series)) 1.93% | outcome [7] | outcome [12]

O=C(O)CCc1nc(-c2ccccc2)c(-c2ccccc2)o1
inactive: Potency [20] > 11.4 µM | outcome [1] | outcome [4] | activity, negative = inhibition ([5]; at 7.69 µM (top of the series)) 5.68% | activity, negative = inhibition ([5]; at 17.2 µM (top of the series)) -0.803% | activity, negative = inhibition ([5]; at 38 µM (top of the series)) -12.8% | Potency [6] > 46 µM and > 20.6 µM | outcome [7] | outcome [12]
